Where “and” joins values, the source holds several entries; their conditions need not be identical. Identical values can stand only once. Among all 78,000 compounds or so, about 1,800 (2.3%) were called active. About 27% were inconclusive and are not listed. Rule as the data show it: active = inhibition above about 30%; inconclusive = mostly about 10% to 28%; inactive = weaker than that. The list comes from a sample in which actives are over-represented; it also holds similar structures and randomly drawn compounds.

The target in the assay is Interleukin-1 receptor-like 1 (Homo sapiens) (UniProt Q01638). The assay is described as follows: inhibitors of human ST2 (IL1RL1) binding to IL-33, primary screen, biochemical, AlphaLISA (AID 1259354). Particulars: AlphaLISA ST2-Fc/biotin-IL-33 interaction, 1 h; at 17 µM, hits give high values.
Chain of Interleukin-1 receptor-like 1 (Homo sapiens) (Q01638 whole entry, looked up): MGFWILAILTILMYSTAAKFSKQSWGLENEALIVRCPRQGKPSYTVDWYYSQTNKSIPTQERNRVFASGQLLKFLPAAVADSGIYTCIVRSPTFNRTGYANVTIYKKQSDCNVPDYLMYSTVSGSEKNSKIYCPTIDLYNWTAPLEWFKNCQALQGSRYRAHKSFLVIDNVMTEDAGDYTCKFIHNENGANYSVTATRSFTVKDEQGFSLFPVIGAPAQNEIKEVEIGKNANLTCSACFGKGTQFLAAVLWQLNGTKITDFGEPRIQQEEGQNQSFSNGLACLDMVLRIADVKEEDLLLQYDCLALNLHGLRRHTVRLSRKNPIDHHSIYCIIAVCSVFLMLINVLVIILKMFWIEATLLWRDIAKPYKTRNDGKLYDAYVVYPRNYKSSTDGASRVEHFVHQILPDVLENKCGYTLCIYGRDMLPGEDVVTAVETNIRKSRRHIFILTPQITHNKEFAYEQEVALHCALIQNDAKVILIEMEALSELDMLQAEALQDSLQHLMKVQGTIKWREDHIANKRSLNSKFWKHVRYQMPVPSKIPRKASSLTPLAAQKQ
Regarding `CCOc1ccc(Sc2cc(C(=O)NC3CC3)c3ccccc3n2)cc1`, the inhibition (usually the change of the read-out against control, counted positive when it falls) is “inactive”.

As for `O=c1c2c(nc(SCc3ccccc3)n1-c1ccc(Br)cc1)CCS2`, the inhibition entry was “inactive”.

For the molecule `Cc1ccncc1C(=O)N1CCC(=O)N(CC2CC2)C(C(C)C)C1` (stereo unspecified), the inhibition result was “inactive”.

As for `Cc1ccc(C(=O)Nc2ccc3nn(-c4ccccc4)nc3c2)cc1`, the inhibition result was “inactive”.

In the case of `Cc1ccc(-c2cc(N3CCN(S(=O)(=O)c4cc(C)c(C)cc4C)CC3)ncn2)cc1`, the inhibition entry is “inactive”.

In the case of `O=C(CCN1C(=O)c2ccccc2C1=O)Nc1cccc(C(F)(F)F)c1`, the inhibition entry was “inactive”.

Consider `O=C(Nc1nc2c(cc3c4c(cccc42)CC3)s1)c1ccc(S(=O)(=O)N2CCOCC2)cc1`, for which the inhibition result was “inactive”.

Regarding `COc1ccccc1C(=O)Nc1ccc2c(c1)NC(=O)CC2c1ncc[nH]1` (stereo unspecified), the inhibition result was “inactive”.

Turning to `Clc1ccc(-c2csc(Nc3ncccn3)n2)cc1`, the inhibition entry was “inactive”.

For the molecule `O=C(C1CCCN(Cc2c[nH]c3ccccc23)C1)N1CCCCCC1` (stereo unspecified), the inhibition entry is “inactive”.

With `Cc1ccc(CNC(=O)c2ccc3nc4sc5c(c4c(=O)n3c2)CCCC5)cc1`, the inhibition entry is “inactive”.

`O=S(=O)(NCc1ccccc1)N1CCc2[nH]nc(C3CCC3)c2C1`: the inhibition result is “inactive”.

Turning to `CC(c1cccs1)N(C)Cc1ccc(C#CC(C)(C)O)s1` (stereo unspecified), the inhibition result is “inactive”.

On to `COc1ccccc1OCCNC(=O)c1ccccc1O`, for which the inhibition result was “inactive”.

On to `Cc1[nH]c2ccc(CNC(=O)[C@@H](O)Cc3ccccc3)cc2c1C`, for which the inhibition result is “inactive”.

For `CCOC(=O)c1c(C)n(C)c2ccc(OC(=O)c3ccc(OC)cc3)cc12`, the inhibition entry was “inactive”.

Turning to `O=[N+]([O-])c1cc(Cl)ccc1N1CCN(c2ccc([N+](=O)[O-])c3cccnc23)CC1`, the inhibition was 56% (active).

`N#C/C(=C\c1ccc(-c2cccc([N+](=O)[O-])c2)o1)C(=O)Nc1cccc(C(F)(F)F)c1`: the inhibition was 30% (active).

Regarding `Nc1nonc1-n1nnc(CN2CCCCC2)c1CN1CCCCC1`, the inhibition entry is “inactive”.

With `COc1cccc(N2CCN(S(=O)(=O)c3ccc4c(c3)c(=O)n(C)c(=O)n4C)CC2)c1`, the inhibition result was “inactive”.

Take `COc1c(F)ccc(-c2nc(C(C)C)nn2-c2ccccn2)c1F`: the inhibition result was “inactive”.

With `O=C(c1cccc(I)c1)n1nnc2ccccc21`, the inhibition result was “inactive”.

In the case of `O=C(Nc1ccc(Cl)cc1)Nc1ccc2n(c1=O)C[C@H]1C[C@@H]2CN(C(=O)Cc2cccs2)C1`, the inhibition result was “inactive”.

Take `O=C1CN(C(=O)c2nn(CCCc3ccccc3)c3c2CN(Cc2cccnc2)CC3)CCN1`: the inhibition result was “inactive”.

As to `Cn1c(=O)c2c(nc(N3CCCCCC3)n2CC(O)COc2ccc(Cl)cc2)n(C)c1=O` (stereo unspecified), the inhibition result is “inactive”.

Regarding `Cc1cccc(OCC(=O)Nc2cc(C(F)(F)F)ccc2Cl)c1`, the inhibition entry is “inactive”.

Regarding `O=C(COc1ccc([N+](=O)[O-])cc1)Nc1ccc(N2CCCC2)cc1`, the inhibition was 60% (active).

With `O=C(CCCc1ccccc1)NC1CCCCC1`, the inhibition result was “inactive”.

Take `COc1ccc(C2=NN3COc4ccc(Cl)cc4C3C2)cc1` (stereo unspecified): the inhibition result was “inactive”.

For `O=C(O)c1ccc(O)c(C=Nc2ccc3oc(-c4ccccc4)nc3c2)c1`, the inhibition entry was “inactive”.

As to `COc1ccc(N2CCN(Cc3ccc(Br)s3)CC2)cc1`, the inhibition was 39% (active).

On to `CCN(CC)S(=O)(=O)c1ccc(OC)c(NC(=O)c2cc(OC)c(OC)c(OC)c2)c1`, for which the inhibition result is “inactive”.

Take `O=C(O)c1cccc(N=Cc2nc(-c3ccc(Br)cc3)oc2O)c1`: the inhibition entry is “inactive”.

Take `CC1(c2ccccc2NC(=O)c2ccc([N+](=O)[O-])cc2)CC1`: the inhibition is 30% (active).

As for `COc1ccc(N=Cc2c(O)n(-c3ccccc3C)c(=O)c3ccccc23)cc1`, the inhibition was 48% (active).

On to `O=C(CN1CCN(Cc2ccc(F)cc2)C1=O)NCC1CCCO1` (stereo unspecified), for which the inhibition entry is “inactive”.

Turning to `Cc1cccc(-c2nc(N3CCCC3)c3ccccc3n2)c1`, the inhibition result was “inactive”.

As to `COc1ccc(C2CC(c3ccc(C)cc3)Nc3ncnn32)cc1` (stereo unspecified), the inhibition result was “inactive”.

In the case of `O=C(CN1CCCN(Cc2ccccc2)S1(=O)=O)NCCc1ccccc1`, the inhibition entry is “inactive”.

As for `CN(C)CCCNc1c2c(c(C#N)c3nc4ccccc4n13)CCC2`, the inhibition was 51% (active).

Turning to `Cc1cc(=O)[nH]c(SCC(=O)Nc2ccc(F)cc2)n1`, the inhibition entry was “inactive”.

Turning to `CCNc1nc(NCC)n2c(SCC(=O)c3ccc(C(C)(C)C)cc3)nnc2n1`, the inhibition is 36% (active).

Regarding `c1ccc(CSc2ncc(C3NCCc4[nH]cnc43)cn2)cc1` (stereo unspecified), the inhibition result is “inactive”.

In the case of `O=C(CCn1cnnn1)NCc1cnn2ccccc12`, the inhibition is 30% (active).

Consider `COc1ccc(CC(=O)Nc2ccc(-c3nnc(-c4ccccc4)o3)cc2)cc1`, for which the inhibition result is “inactive”.

As to `O=C(CN1CCCCC1)N1c2ccccc2Sc2ccc(C(F)(F)F)cc21`, the inhibition result was “inactive”.

On to `Cc1cc2c(Nc3cccc(Cl)c3C)ncnc2s1`, for which the inhibition entry is “inactive”.

`N#C/C(=C\c1cccc(F)c1)c1nc(-c2ccc3c(c2)OCO3)cs1`: the inhibition result is “inactive”.

Turning to `O=C(c1ccccc1F)N1CCc2c(c(C(=O)N3CCOCC3)nn2CCCc2ccccc2)C1`, the inhibition entry was “inactive”.

`Cc1nn(C(=O)/C=C/c2ccccc2)c(C)c1Sc1ccccc1`: the inhibition was 39% (active).

For `CC(C)N(C(=O)Cn1c(Cl)nc2c1c(=O)n(C)c(=O)n2C)c1ccccc1`, the inhibition result is “inactive”.

Turning to `CN(C)c1ccc(/C=C\c2nc3ccccc3c(=O)n2-c2ccc(C(=O)O)cc2)cc1`, the inhibition entry is “inactive”.

As for `CCc1c(-c2ccccc2)nc2ccccc2c1C(=O)NCC1CCCO1` (stereo unspecified), the inhibition result is “inactive”.

For `COc1ccc(-c2csc(/C(C#N)=C\c3cccnc3)n2)cc1`, the inhibition is 31% (active).

Consider `CCOc1ccc(Br)c(/C=C2\C(=O)Nc3ccc(Br)cc32)c1`, for which the inhibition was 60% (active).

For `Cc1nn(-c2cccc(Br)c2)c(C)c1[C@@H]1C=C[C@@H](NS(=O)(=O)c2ccccc2)C1`, the inhibition result is “inactive”.

For the molecule `Cc1ccc(N2C(=O)CC(Nc3ccc(N4CCOCC4)cc3)C2=O)c(Br)c1` (stereo unspecified), the inhibition is 56% (active).

Consider `O=C(Nc1ncnc2sc3c(c12)CCCC3)c1ccccc1`, for which the inhibition result was “inactive”.

`CCCCNC(=O)CNC(=O)Cn1ccc2ccccc2c1=O`: the inhibition entry was “inactive”.

Consider `COc1ccccc1C(=O)N/C(=C/c1ccc2c(c1)OCO2)C(=O)Nc1cccc(C(=O)O)c1`, for which the inhibition is 39% (active).

Regarding `NC(=O)Cn1cnc2c(cnn2-c2ccc(F)cc2)c1=O`, the inhibition entry was “inactive”.

Regarding `CC1CCCC(C)N1C(=O)c1cccc2c1-c1ccccc1C2=O` (stereo unspecified), the inhibition entry was “inactive”.

Turning to `Cc1cc(C)c(C#N)c(SCC(=O)c2ccc3c(c2)OCO3)n1`, the inhibition result was “inactive”.

On to `CN(C)CCCn1c(-c2ccc(Cl)cc2)csc1=Nc1ccccc1`, for which the inhibition is 63% (active) and 45% (active).

On to `c1ccc(-c2csc3ncnc(N4CCCCC4)c23)cc1`, for which the inhibition result is “inactive”.

On to `CC(=O)c1ccc(NC(=O)CCC2CCCCC2)cc1`, for which the inhibition result is “inactive”.

Regarding `CCn1c(=O)cc(O)c2ccccc21`, the inhibition was 85% (active).

Consider `N#CC(C(=O)Nc1cccc(C(F)(F)F)c1)=C1CCCCCC1`, for which the inhibition entry is “inactive”.

As to `CCc1ccc(S(=O)(=O)N=C2C=C(Nc3ccc(OC)cc3)C(=O)c3ccccc32)cc1`, the inhibition was 95% (active).

Take `O=C(Nc1ccc([N+](=O)[O-])cc1Cl)c1cccc(Br)c1`: the inhibition result is “inactive”.

In the case of `COc1ccc(C2CC(c3ccc([N+](=O)[O-])cc3)=NN2)cc1` (stereo unspecified), the inhibition is 30% (active).

As to `CN1CCN(C(=O)CC2(c3ccccc3Cl)CC(=O)N(C3CCCC3)C2=O)[C@@H](c2ccccc2)C1` (stereo partly specified), the inhibition entry was “inactive”.

Take `O=C(c1ccnc(-n2cnnc2)c1)N1CCC2(CC1)C(=O)Nc1ccccc12`: the inhibition entry is “inactive”.

For `O=[N+]([O-])c1ccccc1S(=O)(=O)Nc1cccc2cccnc12`, the inhibition is 33% (active).

Regarding `CC1=C(C(N)=O)C(c2ccccc2Cl)n2ncnc2N1` (stereo unspecified), the inhibition result was “inactive”.

With `O=[N+]([O-])c1cccc(S(=O)(=O)Nc2cccnc2Cl)c1`, the inhibition entry was “inactive”.

For `O=C(NC[C@H]1O[C@@H](CO)[C@@H](O)[C@H]1N1CCc2ccccc2C1)Nc1ccccc1`, the inhibition entry is “inactive”.

Turning to `Cc1nn(C(=O)c2cccnc2)c(C)c1Sc1ccc(Cl)cc1`, the inhibition entry was “inactive”.

In the case of `CCC(C(=O)NCc1ccccc1Cl)c1ccccc1` (stereo unspecified), the inhibition entry is “inactive”.

Regarding `CSCCNC(=O)CC1C(=O)NCCN1Cc1ccccc1` (stereo unspecified), the inhibition result is “inactive”.

As for `CN(Cc1ccccc1)C(=O)CN1C(=O)/C(=C\c2cccc(Cl)c2)Sc2ccccc21`, the inhibition is 44% (active).

For the molecule `Fc1ccccc1CSc1nnc2c(n1)OC(c1cccnc1)Nc1ccccc1-2` (stereo unspecified), the inhibition result is “inactive”.

Regarding `COc1cc2c(cc1OC)[C@H]1CN3CCc4cc(OC)c(OC)cc4[C@@H]3CN1CC2`, the inhibition result is “inactive”.

Consider `COc1ccc(N=Cc2ccc3ncccc3c2)cc1`, for which the inhibition result is “inactive”.

As to `Fc1cccc(Cl)c1C1CC(c2ccccc2)Nc2ncnn21` (stereo unspecified), the inhibition entry is “inactive”.

As for `O=C(CN1C(=O)/C(=C\c2ccc(C(F)(F)F)cc2)Sc2ccccc21)NCC1CCCO1` (stereo unspecified), the inhibition was 30% (active).

Consider `N#C/C(=C/c1ccc2c(c1)OCO2)c1nc(-c2cccc(Br)c2)cs1`, for which the inhibition is 30% (active).

As to `COc1ccc(-c2nc3s/c(=C\C4=Cc5ccccc5OC4C)c(=O)n3n2)cc1` (stereo unspecified), the inhibition result was “inactive”.

In the case of `CCC(C)(C)C1CCc2c(sc(NC(=O)c3cc(OC)c(OC)c(OC)c3)c2C(N)=O)C1` (stereo unspecified), the inhibition result is “inactive”.

Turning to `COc1ccc(-c2cc(C(=O)Nc3cccnc3)c3ccccc3n2)cc1`, the inhibition entry is “inactive”.

`O=C1CC2(CCCCC2)Oc2ccc(OCC(=O)N3CCOCC3)cc21`: the inhibition result is “inactive”.

For `O=C(C(NS(=O)(=O)c1cccs1)c1ccccc1)N1CCc2ccccc21` (stereo unspecified), the inhibition result is “inactive”.

As for `CCOc1ccc(Cn2c(CNS(=O)(=O)c3cnn(C(F)F)c3C)nc3cccnc32)cc1`, the inhibition result was “inactive”.

Consider `CC1CCN(c2ccc(C(=O)O)cc2[N+](=O)[O-])CC1`, for which the inhibition result is “inactive”.

For the molecule `Cc1ccc(-n2c(SCC(=O)Nc3ccccc3C(F)(F)F)nc3c(c2=O)SCC3)cc1`, the inhibition entry was “inactive”.

For `COc1ccc(N2CN=c3s/c(=C/c4ccc([N+](=O)[O-])cc4)c(=O)n3C2)cc1`, the inhibition entry is “inactive”.

In the case of `O=c1nc2cc3[nH]c4c(=O)c5ccccc5c4[nH]c3cc2n1`, the inhibition was 46% (active).

On to `O=C(NC1CCCCCCC1)c1cccs1`, for which the inhibition result was “inactive”.

In the case of `COc1cc2c(C(=O)N3CCCC3)cn(C)c(=O)c2cc1OC`, the inhibition entry is “inactive”.

On to `CC(=O)C1=C(C)OC(N)=C(C#N)C1c1ccccc1` (stereo unspecified), for which the inhibition entry was “inactive”.

Turning to `COc1ccc(C2=NN3COc4ccc(Br)cc4C3C2)cc1` (stereo unspecified), the inhibition is 36% (active).

For `CN(Cc1ccccc1)C(=O)c1cc(-c2ccc(Cl)cc2)on1`, the inhibition result was “inactive”.

With `O=C1NC(=O)/C(=C\c2ccc(-c3cccc(Cl)c3)o2)S1`, the inhibition result is “inactive”.

With `O=C(Nc1cccc(OCc2cc(=O)n3cc(Cl)ccc3n2)c1)c1cccs1`, the inhibition result was “inactive”.

With `COc1ccc(/C=C2\SC(=O)N(c3ccc(C)cc3)C2=O)cc1`, the inhibition result is “inactive”.

Take `CCOC(=O)c1c(C)[nH]c(C(=O)NC(C)c2cnn(-c3ccccc3C)c2C)c1C` (stereo unspecified): the inhibition result was “inactive”.
